PubChem BioAssay (Tox21)
Records with an inconclusive call do not appear. Activity calls are given as the source filed them. Unless noted, the call rests on the fitted dose curve.

How the values were obtained:
[1] = Nuclear factor erythroid 2-related factor 2/antioxidant responsive element (Nrf2/ARE) small molecule agonists: qHTS cell viability counter screen in human keratinocytes (AID 1919968; active means well fitted curve in the direction sought with a large enough effect in the repeat runs; an effect the other way counts as inactive or inconclusive; further: nearly all actives have a fitted effect of over 55% in size)
Outline: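 After a 5 h attachment period, ARE-reporter keratinocytes were dosed with compounds in DMSO and then cultured 23 h at 37 C. Cell viability came from CellTiter-Fluor signal read after a further 1 h.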

[2] = Nuclear factor erythroid 2-related factor 2/antioxidant responsive element (Nrf2/ARE) small molecule agonists: luciferase reporter gene qHTS assay in human keratinocytes (AID 1919969); further: nearly all actives have a fitted effect of over 35% in size
[3] = biological target: Gonadotropin-releasing hormone receptor (Homo sapiens) (UniProt P30968); experiment: Human gonadotropin-releasing hormone receptor (GnRHR) small molecule agonists, calcium flux assay in GnRHR-HEK293 cells (AID 1920063); further: nearly all actives have a fitted effect of over 35% in size
Chain of Gonadotropin-releasing hormone receptor (Homo sapiens) (P30968 whole entry, looked up): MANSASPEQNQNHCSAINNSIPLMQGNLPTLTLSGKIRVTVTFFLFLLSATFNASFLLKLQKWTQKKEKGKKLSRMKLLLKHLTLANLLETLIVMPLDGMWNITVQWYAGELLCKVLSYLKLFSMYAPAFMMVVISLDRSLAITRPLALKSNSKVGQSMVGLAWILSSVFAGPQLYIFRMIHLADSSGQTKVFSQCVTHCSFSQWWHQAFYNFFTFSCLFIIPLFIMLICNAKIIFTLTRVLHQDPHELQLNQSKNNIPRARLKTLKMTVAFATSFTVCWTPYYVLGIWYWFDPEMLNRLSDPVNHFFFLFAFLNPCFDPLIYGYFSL
Outline: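 We seeded human GnRHR-expressing HEK293 cells for 18 hours, loaded them with calcium dye for an hour at 37 C, added test compounds, and recorded fluorescence intensity kinetically for three minutes.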

[4] = biological target: KiSS-1 receptor (Homo sapiens) (UniProt Q969F8); experiment: Human kisspeptin (KISS1R) small molecule agonists, calcium flux assay in KISS1R-HEK293 cells (AID 1920064; active means well fitted curve in the direction sought with a large enough effect in the repeat runs; an effect the other way counts as inactive or inconclusive)
Chain of KiSS-1 receptor (Homo sapiens) (Q969F8 whole entry, looked up): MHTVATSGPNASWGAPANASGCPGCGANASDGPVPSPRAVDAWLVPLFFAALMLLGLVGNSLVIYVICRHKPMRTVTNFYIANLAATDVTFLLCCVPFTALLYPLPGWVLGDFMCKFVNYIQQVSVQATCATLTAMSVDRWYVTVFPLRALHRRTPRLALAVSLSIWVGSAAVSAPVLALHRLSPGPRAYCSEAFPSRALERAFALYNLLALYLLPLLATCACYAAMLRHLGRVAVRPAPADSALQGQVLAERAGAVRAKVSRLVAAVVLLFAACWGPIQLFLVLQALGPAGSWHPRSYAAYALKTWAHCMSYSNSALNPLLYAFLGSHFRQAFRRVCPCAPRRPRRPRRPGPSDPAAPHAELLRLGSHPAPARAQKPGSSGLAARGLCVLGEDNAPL
Outline: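 Kinetic calcium assay, 1 s sampling over 3 min at Ex/Em 480/540, in HEK293 cells engineered with human KISS1R; compounds delivered in DMSO after 1 h dye loading.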

[5] = G protein-coupled receptor (GPCR) small molecule agonists, calcium flux assay: HEK293 wild type cell line counter screen (AID 1920065)
Outline: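 Calcium-sensitive dye, loaded 1 h at 37 C into cells cultured 18 h, reports compound-evoked calcium release as fluorescence (Ex/Em 480/540), measured over 3 min. Agonist mode; 15-point titrations, triplicate.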

[6] = p53 small molecule agonists, cell-based qHTS assay with human liver microsomes (AID 1963577);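 further: p53 response element beta-lactamase reporter cells with liver microsomes plus NADPH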
Outline: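 Metabolically competent format: test substances, human liver microsomes and NADPH (both 0.5 mg/mL final) incubated with p53RE-bla cells 16 h at 37 C. Beta-lactamase reporter signal then quantified by fluorescence.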

[7] = p53 small molecule agonists, cell-based qHTS assay with rat liver microsomes (AID 1963578)
Outline: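 Each plate received p53RE-bla cells, then compound, then rat liver microsomes and NADPH (both 0.5 mg/mL final). Plates were held 16 h at 37 C, and beta-lactamase activity was detected with LiveBLAzer over 2 h.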

[8] = p53 small molecule agonists, cell-based qHTS assay with human liver microsomes: qHTS cell viability counter screen (AID 1963579); further: nearly all actives have a fitted effect of over 45% in size
Outline: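 Tox21 library compounds, delivered from DMSO stocks, were tested on p53RE-bla cells together with 0.5 mg/mL human liver microsomes and 0.5 mg/mL NADPH (final) over 16 h at 37 C; CellTiter-Glo luminescence served as the cytotoxicity measure.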

[9] = p53 small molecule agonists, cell-based qHTS assay with rat liver microsomes: qHTS cell viability counter screen (AID 1963580); further: nearly all actives have a fitted effect of over 45% in size
Outline: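 p53RE-bla HCT-116 cells were exposed 16 h at 37 C to compounds with rat liver microsomes (0.5 mg/mL) and NADPH (0.5 mg/mL). Viability was measured in the same wells as ATP content by CellTiter-Glo luminescence.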

[10] = p53 small molecule agonists, cell-based qHTS assay: qHTS cell viability counter screen (AID 1963581); further: nearly all actives have a fitted effect of over 45% in size
Outline: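 Following 5 h attachment, HCT-116 p53RE-bla cells took up compound for 16 h at 37 C; the reporter was read with B/G FRET substrate (2 h RT), and viability then via CellTiter-Glo ATP luminescence.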

[11] = p53 small molecule agonists, cell-based qHTS assay (AID 1963582; active means well fitted activation curve with a large enough effect in the signal ratio in the repeat runs, not every such curve was filed as active; the % refers to the signal ratio)
Outline: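 In this cell-based concentration-response screen, a p53 response element drives beta-lactamase; cells received DMSO-borne compounds after 5 h culture and were incubated a further 16 h before FRET substrate development.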

[12] = biological target: 5-hydroxytryptamine receptor 2A (Homo sapiens) (UniProt P28223); experiment: 5-hydroxytryptamine receptor 2A (HTR2A) small molecule antagonists, cell-based qHTS assay (AID 1963586); further: nearly all actives have a fitted effect of over 45% in size
Chain of 5-hydroxytryptamine receptor 2A (Homo sapiens) (P28223 whole entry, looked up): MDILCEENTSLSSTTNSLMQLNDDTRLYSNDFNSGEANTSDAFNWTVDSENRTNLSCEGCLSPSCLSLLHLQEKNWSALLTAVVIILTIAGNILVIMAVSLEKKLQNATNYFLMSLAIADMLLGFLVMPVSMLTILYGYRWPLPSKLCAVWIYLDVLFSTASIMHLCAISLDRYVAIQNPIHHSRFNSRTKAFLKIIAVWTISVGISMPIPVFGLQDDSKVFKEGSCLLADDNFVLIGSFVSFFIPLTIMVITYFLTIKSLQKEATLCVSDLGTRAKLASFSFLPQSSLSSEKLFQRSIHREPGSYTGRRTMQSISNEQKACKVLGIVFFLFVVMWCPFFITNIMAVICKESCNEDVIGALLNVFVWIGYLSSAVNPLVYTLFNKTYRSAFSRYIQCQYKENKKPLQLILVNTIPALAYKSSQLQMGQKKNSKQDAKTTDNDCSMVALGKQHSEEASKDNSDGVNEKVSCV
Outline: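 Antagonist-mode intracellular calcium assay: DOI (4 nM) added after 5 min compound pre-incubation at room temperature to dye-loaded HTR2A-CHO cells. Fluorescence followed for 3 min, sampled every second.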

[13] = biological target: 5-hydroxytryptamine receptor 2A (Homo sapiens) (UniProt P28223); experiment: 5-hydroxytryptamine receptor 2A (HTR2A) small molecule agonists, cell-based qHTS assay (AID 1963587); further: nearly all actives have a fitted effect of over 30% in size
Outline: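 CHO cells stably expressing human HTR2A, plated 18 h, loaded with calcium dye 1 h at 37 C. Agonist mode: compounds added and intracellular calcium fluorescence recorded kinetically for 2 min at 1 sec intervals.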

[14] = biological target: Muscarinic acetylcholine receptor M1 (Homo sapiens) (UniProt P11229); experiment: Cholinergic receptor muscarinic 1 (CHRM1) small molecule antagonists, cell-based qHTS assay (AID 1963588); further: nearly all actives have a fitted effect of over 40% in size
Chain of Muscarinic acetylcholine receptor M1 (Homo sapiens) (P11229 whole entry, looked up): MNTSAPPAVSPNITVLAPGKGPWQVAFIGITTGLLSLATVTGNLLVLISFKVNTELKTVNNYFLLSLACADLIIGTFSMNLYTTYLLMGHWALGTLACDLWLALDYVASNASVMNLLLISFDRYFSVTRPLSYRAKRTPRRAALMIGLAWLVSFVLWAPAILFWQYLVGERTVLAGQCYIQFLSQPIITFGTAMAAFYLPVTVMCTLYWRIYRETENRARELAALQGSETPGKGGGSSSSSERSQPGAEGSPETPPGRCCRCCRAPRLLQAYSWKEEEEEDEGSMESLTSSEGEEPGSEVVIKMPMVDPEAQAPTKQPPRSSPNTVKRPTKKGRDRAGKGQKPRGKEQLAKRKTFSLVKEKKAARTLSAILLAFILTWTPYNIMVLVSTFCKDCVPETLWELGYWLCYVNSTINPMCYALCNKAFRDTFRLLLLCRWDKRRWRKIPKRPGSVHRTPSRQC
Outline: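 CHRM1-CHO calcium-flux assay, antagonist mode. Cells were seeded 18 h, dye-loaded 1 h at 37 C and given compound for 5 min at RT, then acetylcholine was added at 50nM. FDSS fluorescence was read 3 min; 15 concentrations, three runs.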

[15] = cAMP Responsive Elements (CRE) small molecule antagonists, cell-based qHTS assay (AID 1963591; active means well fitted inhibition curve with a large enough effect in the signal ratio in the repeat runs, not every such curve was filed as active; the % refers to the signal ratio)
Outline: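 HEK293T cells carrying a CRE-driven beta-lactamase reporter receive compound and NKH477 (0.25 uM final) for 3 h. Fluorescence from LiveBLAzer B/G FRET substrate is read after 2 h at room temperature.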

[16] = biological target: Beta-2 adrenergic receptor (Homo sapiens) (UniProt P07550); experiment: Adrenergic beta2 receptor (ADRB2) small molecule antagonists, cell-based qHTS assay (AID 1963592); further: series mostly up to about 92 µM; nearly all actives have a fitted effect of over 50% in size
Chain of Beta-2 adrenergic receptor (Homo sapiens) (P07550 whole entry, looked up): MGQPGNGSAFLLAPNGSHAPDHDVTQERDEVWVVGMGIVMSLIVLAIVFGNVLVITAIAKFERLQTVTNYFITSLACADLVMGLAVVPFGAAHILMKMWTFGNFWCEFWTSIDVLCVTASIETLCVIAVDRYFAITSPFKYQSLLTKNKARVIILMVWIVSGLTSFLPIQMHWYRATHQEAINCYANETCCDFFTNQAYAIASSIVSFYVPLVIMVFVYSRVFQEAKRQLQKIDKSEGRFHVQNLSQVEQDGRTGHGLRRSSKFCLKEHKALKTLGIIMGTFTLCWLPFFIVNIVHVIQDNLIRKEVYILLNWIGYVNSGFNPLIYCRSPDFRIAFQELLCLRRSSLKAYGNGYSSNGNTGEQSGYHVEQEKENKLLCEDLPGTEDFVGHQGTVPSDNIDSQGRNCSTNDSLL
Outline: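 Cells (CHO, stable ADRB2 overexpression) incubated 18-20hr at 37C; compounds added from DMSO; agonist mix (1nM isoproterenol, 100uM IBMX, 25uM Ro-20-1724) added; 0.5hr RT; d2-cAMP and anti-cAMP-cryptate added; 1hr RT; 665/615 nm read.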

[17] = biological target: Beta-2 adrenergic receptor (Homo sapiens) (UniProt P07550); experiment: Adrenergic beta2 receptor (ADRB2) small molecule agonists, cell-based qHTS assay (AID 1963593);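 further: CHO cells stably overexpressing human ADRB2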
Outline: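 CHO cells stably over-expressing ADRB2 were plated overnight at 37C, then dosed with compounds plus a stimulation mix containing 100uM IBMX and 25uM Ro-20-1724 for 0.5hr at room temperature. cAMP was measured by HTRF competition, 1hr.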

[18] = biological target: D(2) dopamine receptor (Homo sapiens) (UniProt P14416); experiment: Dopamine D2 receptor (DRD2) small molecule agonists, cell-based qHTS assay (AID 1963594); further: nearly all actives have a fitted effect of over 35% in size
Chain of D(2) dopamine receptor (Homo sapiens) (P14416 whole entry, looked up): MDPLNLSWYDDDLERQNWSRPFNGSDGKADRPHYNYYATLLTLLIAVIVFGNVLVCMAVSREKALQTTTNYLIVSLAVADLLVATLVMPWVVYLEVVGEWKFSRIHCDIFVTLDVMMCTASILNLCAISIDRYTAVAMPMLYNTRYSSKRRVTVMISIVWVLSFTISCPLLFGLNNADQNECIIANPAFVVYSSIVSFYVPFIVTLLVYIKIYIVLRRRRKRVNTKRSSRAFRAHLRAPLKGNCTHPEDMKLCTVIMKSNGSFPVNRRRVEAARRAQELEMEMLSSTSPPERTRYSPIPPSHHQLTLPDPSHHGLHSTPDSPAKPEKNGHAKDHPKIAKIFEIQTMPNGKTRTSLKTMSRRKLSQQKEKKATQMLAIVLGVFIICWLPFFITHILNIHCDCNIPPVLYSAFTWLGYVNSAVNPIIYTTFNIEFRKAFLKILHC
Outline: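 HEK293 cells stably expressing human DRD2, pre-treated with PDE inhibitor Ro20-1724 (0.1 mM final) and compound 10 min at room temperature, then stimulated with NKH477 (200nM […]) for 30 min. cAMP read by HTRF (665/620 nm).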

[19] = biological target: D(2) dopamine receptor (Homo sapiens) (UniProt P14416); experiment: Dopamine D2 receptor (DRD2) small molecule antagonists, cell-based qHTS assay (AID 1963595; active means well fitted inhibition curve with a large enough effect in the signal ratio in the repeat runs, with a control signal flat; the % refers to the signal ratio)
Outline: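 HEK293 cells stably expressing DRD2 were preincubated with 0.1 mM Ro20-1724, then with compound for 10 min at room temperature. Cells were stimulated with 200 nM NKH477 plus 12 nM quinpirole for 30 min, and cAMP was read by HTRF.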

[20] = biological target: Muscarinic acetylcholine receptor M1 (Homo sapiens) (UniProt P11229); experiment: Cholinergic receptor muscarinic 1 (CHRM1) small molecule agonists, cell-based qHTS assay (AID 1963589); further: nearly all actives have a fitted effect of over 35% in size
Outline: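 Measures agonist-induced intracellular calcium rise. Stable human CHRM1 CHO line, 1 h dye load at 37 C, compounds from DMSO, kinetic fluorescence read.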

Measured: Potency

O=C1C=CC(=O)O1
not listed: [20]
inactive: all other assays above

COc1ccc2cccc(CCNC(C)=O)c2c1
not listed: [14] | [18]
inactive: all other assays above

CCc1c(C(=O)O)c(=O)cnn1-c1ccc(Cl)cc1
not listed: [14] | [17] | [18] | [19]
inactive: all other assays above

O=C1NC(c2ccccc2)(c2ccccc2)C(=O)N1COP(=O)(O)O
not listed: [14]
inactive: all other assays above

NC(=O)c1ccc([N+](=O)[O-])cc1
not listed: [14] | [17]
inactive: all other assays above

CCOC(=O)c1ccc(C)cc1
not listed: [14] | [19]
inactive: all other assays above

CC(C)(C)C(=O)C(Oc1ccc(Cl)cc1)n1ccnc1 (stereo unspecified)
not listed: [19] | [20]
inactive: all other assays above
